Laboratory results as given in PubChem BioAssay (Tox21).
Several values for one entry are separate records, joined by “and”; a condition that tells them apart may be missing. Equal values may be shown once. Some compounds were tested as several samples or in several runs, with calls that do not always agree. Activity calls are given as the source filed them. Where a call stands in place of a potency, no number is given. The call rests on the fitted dose curve.
Potency means the concentration at half of the fitted maximal effect.

The molecules below were run against Thyrotropin-releasing hormone receptor (Homo sapiens) (UniProt P34981) (assay: qHTS assay to identify small molecule agonists of the thyrotropin-releasing hormone receptor (TRHR) signaling pathway (AID 1346891)). Conditions: TRHR-HEK293 calcium fluorescence, agonist mode; series mostly up to 57.6 µM.
Sequence of Thyrotropin-releasing hormone receptor (Homo sapiens) (P34981 whole entry, looked up): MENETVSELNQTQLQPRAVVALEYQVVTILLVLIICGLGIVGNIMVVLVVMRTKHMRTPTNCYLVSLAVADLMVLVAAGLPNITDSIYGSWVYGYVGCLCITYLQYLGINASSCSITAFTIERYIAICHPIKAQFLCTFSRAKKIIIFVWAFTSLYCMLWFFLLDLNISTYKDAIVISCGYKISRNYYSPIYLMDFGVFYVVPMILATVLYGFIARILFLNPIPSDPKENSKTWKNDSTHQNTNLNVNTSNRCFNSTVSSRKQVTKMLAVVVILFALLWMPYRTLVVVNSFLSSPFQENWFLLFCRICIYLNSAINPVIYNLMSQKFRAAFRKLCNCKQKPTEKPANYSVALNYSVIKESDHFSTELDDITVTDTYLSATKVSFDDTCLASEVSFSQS
Text: National Center for Advancing Translational Sciences [NCATS] NIH Chemical Genomics Center [NCGC] U.S. Environmental Protection Agency [EPA] National Institutes of Environmental Health Sciences [NIEHS] National Toxicology Program [NTP] Assay overview: Thyrotropin-releasing hormone (TRH) receptor (TRHR) is a G-protein-coupled receptor which binds the tripeptide thyrotropin releasing hormone. TRHR is found in the brain and, when bound by TRH, acts (through phospholipase C) to increase intracellular inositol trisphosphate. It plays a crucial role in the anterior pituitary where it controls the synthesis and secretion of thyroid stimulating hormone and prolactin. The TRHR-Hek293 assay is a cell-based assay, and it has the potential to screen G protein-coupled receptors. A compound/drug can either activate (agonist) or suppress (antagonist) GPCRs that can be monitored by levels of intracellular calcium. Using this assay, the Tox21 10K compound library was screened to identify potential TRHR agonists.
Assay Protocol Summary: The TRHR-Hek293 cells were dispensed at 1500cells/4uL/well in 1536-well black-clear bottom plates using a Multidrop dispenser. After the assay plates were incubated at a 37 C/5% CO2 incubator for 18 hours, 4 uL of Dye-Loading Solution was added to each well. The plates were incubated at 37 C for 2 hours. For agonist mode, 23 nL of compounds dissolved in DMSO, positive controls or DMSO only was transferred to the assay plate by a pin tool. The fluorescence intensity in the plates was measured using FDSS 7000EX kinetic plate reader for 3 min at 1 sec intervals. Each test compound was measured at 15 concentrations and in triplicates.
For `COc1ccccc1NC(=O)CC(C)=O`, the Potency was “inactive”.
For `COc1cc(O)c(C(=O)c2ccccc2)cc1S(=O)(=O)O`, the Potency was “inactive”.
With `CCn1cc(C(=O)O)c(=O)c2ccc(C)nc21` the Potency was “inactive”.
`Cc1cccc(Nc2cc(Cl)nc(SCC(=O)O)n2)c1C` was tested, and the Potency was “inactive”.
For `CCOCCO`, the Potency was “inactive”.
For `Cc1cnc(NC(=O)C2=C(O)c3ccccc3S(=O)(=O)N2C)s1`, the Potency was “inactive”.
With `COc1cc(C=O)ccc1O` the Potency was “inactive”.
In the case of `CC1=NN(c2ccccc2)C(=O)C1`, the Potency is reported as “inactive”.
With `CCN(CC)CCOC(=O)c1ccc(N)cc1` the Potency was “inactive”.
In the case of `CCN1CCCC1=O`, the Potency is reported as “inactive”.
With `COc1ccc(C(=O)c2ccccc2)c(O)c1` the Potency was “inactive”.
With `N[C@@H](Cc1c[nH]c2ccc(O)cc12)C(=O)O` the Potency was “inactive”.
In the case of `CC1(C)O[C@@H]2[C@@H](CO[C@@]3(COS(N)(=O)=O)OC(C)(C)O[C@@H]23)O1`, the Potency is reported as “inactive”.
For `CC(=O)CCC(C)C`, the Potency was “inactive and 17.4 µM (active)”.
For `COC1=CC(=O)C[C@@H](C)[C@]12Oc1c(Cl)c(OC)cc(OC)c1C2=O`, the Potency was “inactive”.
In the case of `O=C(O)CCCCC1CCSS1` (stereo not given), the Potency is reported as “inactive”.
`Cn1cnc2c1c(=O)[nH]c(=O)n2C` was tested, and the Potency was “inactive”.
In the case of `NC(=O)N1c2ccccc2C=Cc2ccccc21`, the Potency is reported as “inactive”.
With `CCOC(=O)C(C)(C)Oc1ccc(Cl)cc1` the Potency was “inactive”.
For `CCc1cc(C(N)=S)ccn1`, the Potency was “inactive”.
For `COCCOCCOC`, the Potency was “inactive”.
In the case of `C#C[C@]1(O)CC[C@H]2[C@@H]3CCc4cc(O)ccc4[C@H]3CC[C@@]21C`, the Potency is reported as “inactive”.
With `C=C(C)C(N)=O` the Potency was “inactive”.
With `NC(=O)NO` the Potency was “inactive”.
`COc1ccc(O)cc1` was tested, and the Potency was “inactive”.
With `Cc1c(N(C)CS(=O)(=O)O)c(=O)n(-c2ccccc2)n1C` the Potency was “inactive”.
`Cc1cccc(C)c1O` was tested, and the Potency was “inactive”.
With `O=C(O)CN(CC(=O)O)CC(=O)O` the Potency was “inactive”.
With `CC(C)(C)NCC(O)c1ccc(O)c(CO)c1` (stereo not given) the Potency was “inactive”.
With `C/C=C/c1ccc(O)c(OC)c1` the Potency was “inactive”.
With `C=CCOC(=O)CC(C)C` the Potency was “inactive”.
`NC(=O)c1ccc([N+](=O)[O-])cc1Cl` was tested, and the Potency was “inactive”.
`C1CNCCN1` was tested, and the Potency was “inactive”.
In the case of `CC(C)CC(C)CC(O)CC(C)C` (stereo not given), the Potency is reported as “inactive”.
For `CC(=O)c1ccc(S(=O)(=O)NC(=O)NC2CCCCC2)cc1`, the Potency was “inactive”.
For `Nc1cccc(N)c1`, the Potency was “inactive”.
In the case of `CC(C)Cc1ccc(C(C)C(=O)O)cc1` (stereo not given), the Potency is reported as “inactive”.
For `Cc1cccc2ccccc12`, the Potency was “inactive”.
For `Nc1ccc(N=Nc2ccccc2)c(N)n1`, the Potency was “inactive”.
`CC(C)(C)CC(C)(C)c1ccc(O)c(-n2nc3ccccc3n2)c1` was tested, and the Potency was “inactive”.
